Source: PubChem BioAssay AID1159580 (chemical genetic matrix, 2015)
Where “and” joins values, the source holds several entries; their conditions need not be identical. Equal entries are not always repeated. The campaign covered roughly 5,500 compounds. About 2,000 (36%) were called active. Roughly 18% stayed inconclusive and do not appear here. No stated cut-off is given here; in the data, active means normalized growth mostly below about 0.91 (no sharp cut-off); inconclusive means no clear call, values can overlap the other calls; inactive means mostly above about 0.92. The list shows a part of the results.

Assay: chemical genetic growth profiling, strain panel (AID 1159580);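 further: tested at 20 µM; growth read once vehicle control cultures reached saturation at 30 °C; 1 = growth at the plate median or of vehicle wells; lower values mean less growth of the strain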
Conditions: S. cerevisiae deletion strains, growth OD

Measured: normalized growth

CN1CCN2c3ccccc3Cc3ccccc3C2C1 (stereo unspecified)
inactive: locus YAL013W, strain DEP1, hits give low values 1.01 and 0.984 | locus YAL021C, strain ccr4, hits give low values 0.97 | locus YAL026C, strain drs2, hits give low values 0.999 | locus YAL030W, strain snc1, hits give low values 1 | locus YAL040C, strain CLN3, hits give low values 1.01 | locus YBL061C, strain skt5, hits give low values 0.998 | locus YBR009C, strain hhf1, hits give low values 0.987 | locus YBR021W, strain FUR4, hits give low values 0.992 | locus YBR023C, strain chs3, hits give low values 0.994 | locus YBR171W, strain sec66, hits give low values 1.02 | locus YBR229C, strain ROT2, hits give low values 1.01 | locus YBR231C, strain swc5, hits give low values 0.996 | locus YBR279W, strain paf1, hits give low values 1 | locus YCL011C, strain gbp2, hits give low values 1 | locus YCL016C, strain dcc1, hits give low values 0.994 | locus YCL029C, strain bik1, hits give low values 0.99 | locus YCL061C, strain MRC1 (second series), hits give low values 0.995 | locus YCL061C, strain MRC1, hits give low values 0.999 | locus YCL069W, strain vba3, hits give low values 0.998 | locus YCR088W, strain abp1, hits give low values 1 | locus YDL005C, strain med2, hits give low values 1.01 | locus YDL035C, strain GPR1, hits give low values 1.03 | locus YDL040C, strain nat1, hits give low values 1 | locus YDL074C, strain BRE1, hits give low values 1.03 | locus YDL101C, strain DUN1, hits give low values 1.02 | locus YDL134C, strain PPH21, hits give low values 1.01 | locus YDL185W, strain tfp1, hits give low values 0.982 | locus YDL192W, strain arf1, hits give low values 0.989 | locus YDR001C, strain nth1, hits give low values 1.01 | locus YDR069C, strain doa4, hits give low values 0.986 | locus YDR101C, strain arx1, hits give low values 0.985 | locus YDR137W, strain rgp1, hits give low values 1.01 | locus YDR150W, strain NUM1, hits give low values 1.01 and 0.988 | locus YDR159W, strain sac3, hits give low values 0.988 | locus YDR162C, strain NBP2, hits give low values 1.05 | locus YDR195W, strain ref2 0.972 | locus YDR297W, strain sur2, hits give low values 1.01 | locus YDR318W, strain mcm21, hits give low values 0.979 | locus YDR334W, strain swr1, hits give low values 1 | locus YDR335W, strain msn5, hits give low values 1 | locus YDR363W, strain ESC2, hits give low values 0.983 | locus YDR388W, hits give low values 0.99 | locus YDR392W, strain spt3, hits give low values 0.881 | locus YDR502C, strain sam2, hits give low values 0.982 | locus YEL003W, strain gim4, hits give low values 0.997 | locus YEL037C, strain rad23, hits give low values 1 | locus YEL061C, strain CIN8 (second series), hits give low values 1.01 | locus YEL061C, strain CIN8, hits give low values 1.01 | locus YER002W, strain NOP16, hits give low values 0.998 | locus YER015W, strain faa2, hits give low values 1 | locus YER016W, strain bim1, hits give low values 0.991 | locus YER110C, hits give low values 0.985 | locus YER111C, strain swi4, hits give low values 0.993 | locus YER155C, strain BEM2 (second series), hits give low values 0.978 | locus YER155C, strain BEM2, hits give low values 1.01 | locus YER167W, strain BCK2, hits give low values 1.02 | locus YFR010W, strain ubp6, hits give low values 1.01 | locus YGL078C, strain dbp3, hits give low values 0.981 | locus YGL086W, strain mad1, hits give low values 0.988 | locus YGL167C, strain pmr1, hits give low values 1 | locus YGL173C, strain kem1, hits give low values 1.01 | locus YGL227W, strain vid30, hits give low values 1.01 | locus YGL240W, strain doc1, hits give low values 0.979 | locus YGL248W, strain PDE1, hits give low values 1.01 | locus YGL253W, strain hxk2, hits give low values 1.01 | locus YGR078C, strain PAC10, hits give low values 1.03 and 1.01 | locus YGR135W, strain pre9, hits give low values 0.977 | locus YGR229C, strain SMI1, hits give low values 1.01 and 0.95 | locus YGR252W, strain gcn5, hits give low values 0.964 | locus YHR013C, strain ard1, hits give low values 0.939 | locus YHR027C, strain rpn1, hits give low values 1 | locus YHR030C, strain SLT2, hits give low values 1.01 and 0.992 | locus YHR079C, strain IRE1 (second series), hits give low values 0.987 | locus YHR079C, strain IRE1, hits give low values 0.987 | locus YHR094C, strain hxt1, hits give low values 0.989 | locus YHR129C, strain ARP1, hits give low values 1.01 | locus YHR142W, strain chs7, hits give low values 0.997 | locus YHR200W, strain rpn10, hits give low values 0.995 | locus YIL066C, strain RNR3, hits give low values 1.02 | locus YIL073C, strain SPO22, hits give low values 1.01 | locus YIL125W, strain kgd1, hits give low values 0.989 | locus YIR030C, strain dcg1, hits give low values 0.984 | locus YJL092W, strain hpr5, hits give low values 1 | locus YJL095W, strain BCK1 (second series), hits give low values 0.999 | locus YJL095W, strain BCK1, hits give low values 1.01 and 0.988 | locus YJL115W, strain asf1, hits give low values 1 | locus YJL129C, strain trk1, hits give low values 0.99 | locus YJL134W, strain LCB3, hits give low values 1.01 | locus YJL154C, strain vps35, hits give low values 1 | locus YJL164C, strain tpk1, hits give low values 0.978 | locus YJL166W, strain qcr8, hits give low values 0.987 | locus YJL168C, strain set2, hits give low values 0.991 | locus YJL187C, strain SWE1 (second series), hits give low values 1.01 | locus YJL187C, strain SWE1, hits give low values 1 | locus YJR043C, strain POL32, hits give low values 1 | locus YJR066W, strain TOR1, hits give low values 0.932
